An excerpt weighted towards active compounds, which were near 0.55% of everything screened.
HEK293 tox – qHTS of GLP-1 Receptor Inverse Agonists: Cytotox Screen. HEK293 cAMP-luciferase reporter cells, luminescence, 24 h. Potency, µM (top dose mostly 38.3 µM), for the others: at the highest dose activity change, negative = inhibition, usual class: inhibitors. AID 624418, 2012. 410,000 compounds, 0.13% hits;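 also: loss of luciferase light is scored as toxicity; % is scaled to controls: 0 for no effect and ±100 for the full control effect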
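Quantitative HTS format, 1536 wells, 200 cells/uL seeded. Compounds: 23 nL, 24 h, 37 °C. Detection: luciferase reagent, luminescence at 12 min RT; decreased signal taken as cytotoxic.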
USP1-UAF1 inh – Inhibitors of USP1/UAF1: Primary Screen. Ubiquitin carboxyl-terminal hydrolase 1 (Homo sapiens), O94782. recombinant USP1/UAF1, Ub-Rhodamine cleavage fluorescence. Potency, µM (highest dose often 57.1 µM), for inactives: at the top dose activity change, negative = inhibition, usual class: inhibitors. 390,000 compounds, 0.23% hits. AID 743255, 2014; also: % is scaled to controls: 0 for no effect and ±100 for the full control effect; nearly all actives have a fitted effect of over 60% in size
Target sequence (O94782 whole entry, looked up): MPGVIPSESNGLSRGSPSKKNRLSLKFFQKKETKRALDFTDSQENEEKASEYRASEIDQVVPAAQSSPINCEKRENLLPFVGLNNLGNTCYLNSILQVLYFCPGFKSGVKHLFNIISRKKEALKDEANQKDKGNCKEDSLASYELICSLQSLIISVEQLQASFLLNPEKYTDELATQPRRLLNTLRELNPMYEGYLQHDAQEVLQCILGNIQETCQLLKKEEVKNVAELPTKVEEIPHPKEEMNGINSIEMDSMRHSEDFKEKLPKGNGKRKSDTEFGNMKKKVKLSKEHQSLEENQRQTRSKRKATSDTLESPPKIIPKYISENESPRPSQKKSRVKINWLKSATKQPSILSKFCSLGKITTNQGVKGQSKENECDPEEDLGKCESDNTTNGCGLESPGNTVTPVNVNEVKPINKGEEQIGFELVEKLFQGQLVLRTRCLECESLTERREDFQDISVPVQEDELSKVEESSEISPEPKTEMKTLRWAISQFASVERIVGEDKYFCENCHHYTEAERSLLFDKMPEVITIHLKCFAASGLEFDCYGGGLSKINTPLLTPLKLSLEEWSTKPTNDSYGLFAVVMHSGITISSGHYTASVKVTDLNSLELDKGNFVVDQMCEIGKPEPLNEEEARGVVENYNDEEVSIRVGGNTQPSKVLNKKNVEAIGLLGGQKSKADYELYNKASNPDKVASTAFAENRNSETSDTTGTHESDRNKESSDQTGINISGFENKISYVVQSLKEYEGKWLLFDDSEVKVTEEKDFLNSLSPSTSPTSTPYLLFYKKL
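Step one: compound is pinned into 1nM USP1/UAF1 in HEPES pH 7.8 buffer with TCEP. Step two: 15 min room-temperature incubation. Step three: Ub-Rho (150nM final) starts cleavage, tracked by fluorescence over six one-minute reads.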
EPAC2 antagonist – qHTS for Antagonist of cAMP-regulated guanine nucleotide exchange factor 2 (EPAC2): primary screen; Potency, µM (top dose mostly 114 µM), inactives show at the top dose activity, negative = inhibition, most hits filed as inhibitors; Rap guanine nucleotide exchange factor 4 (Homo sapiens), Q8WZA2; 360,000 compounds, 0.18% hits; EPAC2 GEF exchange of Rap1B-BODIPY-GDP, fluorescence; AID 720708, 2013; also: % is scaled to controls: 0 for no effect and ±100 for the full control effect; nearly all actives have a fitted effect of over 45% in size
EPAC2 ag – qHTS for Agonist of cAMP-regulated guanine nucleotide exchange factor 4 (EPAC2): primary screen; Rap guanine nucleotide exchange factor 4 (Homo sapiens), Q8WZA2; EPAC2 activation, biochemical qHTS; response scale: 100% = 6.5 mM cAMP response; Potency, µM (highest dose often 154 µM), inactives show top-dose activation, hits mostly activators; 360,000 compounds, 0.079% hits; AID 720711, 2013; also: nearly all actives have a fitted effect of over 50% in size
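Compounds were added across a concentration range to EPAC2 (100 nM), RAP1B-BODIPY-GDP (250 nM) and GDP (50 uM). After 5 min at room temperature, fluorescence was recorded at 5-min intervals for 30 min.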
EPAC1 antag – qHTS for Antagonist of cAMP-regulated guanine nucleotide exchange factor 3 (EPAC1): primary screen; Rap guanine nucleotide exchange factor 3 (Homo sapiens), O95398; EPAC1 GEF assay, Rap1b-BODIPY-GDP exchange fluorescence; Potency, µM (series often up to 115 µM), for the others: top-dose activity change, negative = inhibition, most hits filed as inhibitors; 360,000 compounds, 0.14% hits; AID 720709, 2013;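 also: plate controls were vehicle for no effect and positive control for full effect; nearly all actives have a fitted effect of over 50% in size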
EPAC1 ag – qHTS for Agonist of cAMP-regulated guanine nucleotide exchange factor 3 (EPAC1): primary screen | Rap guanine nucleotide exchange factor 3 (Homo sapiens), O95398 | EPAC1 agonist qHTS, biochemical assay; response scale: 100% = response to 6.5 mM cAMP | Potency, µM (doses to about 154 µM), for inactives: at the top dose activation, usual class: activators | 360,000 compounds, 0.073% hits | AID 720707, 2013; also: nearly all actives have a fitted effect of over 60% in size
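Read-out is the fluorescence drop as BODIPY-GDP leaves Rap1B (480 nm excitation, 540 nm emission), recorded every 5 minutes over 30 minutes. Reactions held 100 nM EPAC1, 250 nM Rap1B–BODIPY-GDP and 50 uM GDP, with 6.5 mM cAMP setting full activation.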
* marks the source's active call; other numbers are inactive results; ? = inconclusive; nt = no result given; [ ] = remark or other dose. Calls follow the shape of the dose curve; as a rule, active = well fitted curve in the direction sought with a large enough effect; inconclusive = small, poorly fitted or top-dose-only effect, or another doubt; inactive = no such curve, though single readings can be large; an effect the other way counts as inactive or inconclusive. Potency is read from the fitted curve at half-maximal effect.

SMILES	HEK293 tox	USP1-UAF1 inh	EPAC2 antagonist	EPAC2 ag	EPAC1 antag	EPAC1 ag
Cc1ccc(-n2cnnn2)c2cccnc12	-5.5%	-11.6%	-2.2%	9.4%	6.2%	5.5%
CC(NC(=O)CN(C)Cc1nc2ccccc2c(=O)[nH]1)c1ccccc1 (centres undefined)	-0.5%	-9.8%	10.4%	4.5%	-6.6%	-3.2%
O=C(N/N=C/c1ccc(Sc2ccccn2)o1)c1cc2ccccc2cc1O	-12.9%	?	1.2%	0.9%	56.2µM*	1.3%
COc1ccc(N=Cc2cc(Cc3ccccc3Cl)cc([N+](=O)[O-])c2O)cc1OC	5.7%	?	-10.8%	7.1%	-16.0%	-7.9%
CC(=O)[C@@]1(O)Cc2c(O)c3c(c(O)c2[C@H](O[C@H]2C[C@H](N)[C@H](O)[C@H](C)O2)C1)C(=O)c1ccccc1C3=O	nt	nt	178.5%	?	142.9%	28.2µM*
COc1cc(C=c2c3ccccc3n3c2cc(-c2ccccc2)[n+]3C)cc(OC)c1OC	-25.1%	2.24µM*	35.7%	?	5.3%	14.1%
O=C(CCn1cccn1)NCc1ccc(Cl)cc1	16.9%	-14.9%	nt	nt	nt	nt
O=C1S/C(=C\c2ccc(N3CCOCC3)o2)C(=O)N1c1ccccc1	-11.7%	28.2µM*	30.5%	89.1µM*	-8.5%	12.3%
N#Cc1c(NC(=O)c2ccccc2Cl)n(Cc2ccccc2)c2nc3ccccc3nc12	122.7%	25.1µM*	44.7µM*	-15.3%	35.5µM*	-6.8%
N#C/C(=C/c1ccc(N2CCCCCC2)o1)c1ccc(Cl)cc1	?	?	10.4%	9.8%	6.4%	1.6%
CCOC(=O)c1c(C)oc2ncnc(NCCCN3CCN(c4cc(C)ccc4C)CC3)c12	9.3%	-20.5%	nt	nt	nt	nt
Cc1ccc(NC(=O)CSc2cn(CC(=O)N3CCCC3)c3ccccc23)cc1Cl	-0.7%	10.2%	nt	nt	nt	nt
COc1ccc(-c2csc3nc(-c4cccnc4)nc(N4CCC(C(N)=O)CC4)c23)cc1OC	-12.6%	-11.1%	8.3%	8.2%	-28.2%	-1.7%
O=C(O)COc1ccccc1/C=N/Nc1ccc(S(=O)(=O)Nc2ccc(Cl)cc2)cc1[N+](=O)[O-]	-30.3%	-12.0%	0.6%	-6.5%	22.4µM*	?
Cc1oc(-c2ccccc2)nc1Cn1c(=O)cc(-c2ccccc2)c2c(C)nn(C)c21	7.9%	-8.1%	nt	nt	nt	nt
Nc1cccc2nsnc12	?	?	-0.7%	12.1%	-8.9%	-1.4%
COc1ccccc1N1CCN(C(=O)CSc2nc3ccccc3nc2Cc2ccc(F)cc2)CC1	28.4%	-3.8%	nt	nt	nt	nt
O=c1c2oc3ccccc3c2ncn1Cc1ccc(Br)cc1	5.9%	-3.7%	nt	nt	nt	nt
COc1ccc(C=NNc2ccc([N+](=O)[O-])cc2S(=O)(=O)Nc2ccccc2C(=O)O)cc1OC	6.0%	-10.7%	-20.4%	-7.8%	50.1µM*	-10.2%
N#C/C(=C\c1ccc(-c2ccccc2C(=O)O)o1)c1nc2ccccc2[nH]1	114.0%	?	-5.3%	11.5%	5.0%	24.3%
CCOC(=O)c1cnc(-n2nc(C)cc2C)nc1Nc1ccc(N(C)C)cc1	1.12µM*	-17.5%	14.9%	-6.2%	3.2%	0.8%
CCOC(=O)c1c(N2C(=O)Nc3cc(Cl)c(Cl)cc3N2O)sc2c1CCCCC2	-11.8%	-7.0%	-29.4%[57.1 µM]	-19.2%	50.1µM*	-12.1%
CCOc1ccc2c(ccc(/C=C/c3cc(C)c4cccnc4c3O)[n+]2C)c1	11.2µM*	-25.3%	39.8µM*	?	35.5µM*	63.1µM*
CCCSCCCNC(=O)c1ccc2c(c1)nc1n2CCCCC1	-17.1%	8.7%	nt	nt	nt	nt
O=C(CSc1n[nH]c(-c2ccccc2)n1)c1ccc(O)c(O)c1	-23.8%	-3.5%	0.8%	10.1%	35.5µM*	-1.5%
SMILES	HEK293 tox	USP1-UAF1 inh	EPAC2 antagonist	EPAC2 ag	EPAC1 antag	EPAC1 ag
CCOC(=O)c1cnc(-n2nc(C)cc2C)nc1N(CC)CC	2.82µM*	-2.7%	2.3%	-7.0%	4.3%	2.3%
CCS(=O)(=O)C1=NN2C(=N)/C(=C\c3ccc(OCCOc4cccc(OC)c4)c(OC)c3)C(=O)N=C2S1	-7.1%	-11.2%	?	-1.1%	?	-5.7%
CC1=NNC(=O)/C1=C\c1cn(-c2ccccc2)nc1-c1ccc(F)cc1	?	?	-16.2%	12.4%	-25.4%	0.0%
COc1cccc2c1C(=O)c1c(O)c3c(c(O)c1C2=O)C[C@@](O)(C(=O)CO)C[C@@H]3OC1CC(N)C(O)C(C)O1 (some centres undefined)	?	?	-5.3%	-5.9%	17.3%	?
CN(CC(=O)Nc1ccc(F)cc1)C(=O)COC(=O)C1CCN(c2ccc(C(F)(F)F)cn2)CC1	13.1%	-23.5%	-17.1%	-0.2%	-15.8%	100µM*
CN(Cc1nc2ccccc2c(=O)[nH]1)Cc1nc2ccsc2c(=O)[nH]1	12.6µM*	-21.3%	8.0%	-0.4%	-2.2%	-0.2%
O=C(O)c1ccccc1NS(=O)(=O)c1ccc(NN=Cc2ccc(F)cc2)c([N+](=O)[O-])c1	-21.0%	-11.6%	-10.4%	6.1%	50.1µM*	3.9%
CCOc1ccc(Nc2c(S(=O)(=O)c3ccc(Cl)cc3)cnc3ccc(OC)cc23)cc1	-7.7%	-22.9%	nt	nt	nt	nt
O=C(CCl)N1c2ccccc2Oc2ccc3ccccc3c21	45.7%	22.4µM*	1.3%	1.6%	82.9%	?
Cc1ccc(SC/C(O)=C(\C#N)c2nc3ccccc3s2)cc1	-3.3%	-2.6%	-25.7%	10µM*	-11.2%	-2.8%
Cc1ccc([C@@H]2C3COCC=C3C(C#N)=C(N)C2(C#N)C#N)o1 (some centres undefined)	58.5%	31.6µM*	4.6%	26.4%	8.0%	29.4%
COC(=O)CCC(=O)OC1(C)C(=O)C2=CN(C3CC3)C(c3ccc(OC)cc3)=CC2=C(Br)C1=O (centres undefined)	13.2%	22.4µM*	?	18.9%	-8.4%	1.5%
NS(=O)(=O)c1ccc(N/N=C/c2ccccc2C(=O)O)c([N+](=O)[O-])c1	-22.4%	-16.8%	-6.1%	5.8%	?	4.0%
CC(C)Cn1nc(NC(=O)c2cccc(Cl)c2)c2cc3ccccc3nc21	59.9%	0.4%	nt	nt	nt	nt
O=C(NCc1cccc(C(F)(F)F)c1)c1cccc2c1C(=O)c1ccc(N3CCC(Cc4ccccc4)CC3)cc1S2(=O)=O	58.2%	25.1µM*	45.1%	-35.0%	9.7%	-47.8%
Cc1ccc(O)c(CNc2ccc(S(=O)(=O)Nc3nccs3)cc2)c1	6.0%	-15.7%	22.4µM*	1.8%	-14.6%	3.3%
CN(C)c1ccc(/C=C/C(=O)c2c(O)c3ccccc3oc2=O)cc1	240.0%	?	-2.5%	21.4%	?	0.6%

Bioassay records deposited in PubChem by National Center for Advancing Translational Sciences (NCATS).
